The text below walks through data of PubChem BioAssay AID686934 (National Center for Advancing Translational Sciences (NCATS), 2013).

Results filed as inconclusive are left out. Calls of active or inactive are those of the source. Calls follow the shape of the dose curve; as a rule, active = well fitted curve in the direction sought with a large enough effect; inconclusive = small, poorly fitted or top-dose-only effect, or another doubt; inactive = no such curve, though single readings can be large or run the other way.

A short description of the test: qHTS screen for small molecules that inhibit ELG1-dependent DNA repair: SAR in Cell-Based Luciferin Counter Assay. The settings on record: cell-based luciferase counter-screen, luminescence; series mostly up to 45.7 µM. From the text: Cancer cells divide rapidly compared to normal cells in the body. During cell division, cancer cells need to duplicate their genome by DNA replication. The failure of genome duplication leads to cancer cells' death. Therefore, inhibitors of DNA replication could specifically kill cancer cells. Based on this concept, many chemotherapeutic agents were developed and have been used to treat cancer patients. However, there are a limited number of agents available in the clinical setting, and some of those that do exist have low efficacy and severe side effects. Therefore, if we can find the compounds that effectively block DNA replication either by directly damaging DNA or by inhibiting other cellular mechanisms, the options for cancer treatment will be broadened. With this in mind, we developed a quantitative high-throughput ELG1-luciferase reporter gene assay. Small molecules that specifically block ELG1 function in response to DNA damage can be identified by monitoring the suppression of luciferase activity. Since ELG1 defines a pathway for repairing DNA damage, agents blocking ELG1 function can be used to sensitize cancer cells to chemotherapeutic agents whose mechanism of action involves the induction of DNA damage. This assays is a counterscreen, that is more specifically, a cell-based luciferase assay following treatment with putative ELG1 antagonists to eliminate luciferase enhancers/inhibitors NIH Molecular Libraries Probe Production Network [MLPCN] NIH Chemical Genomics Center [NCGC] MLPCN Grant: R03 MH092164 Assay Provider: Kyungjae Myung, NHGRI, NIH
3 uL of substrate reagent will be pipetted into each well in 1536-well white, solid-bottom plates using a FRD dispenser, followed by addition of 23 nL of DMSO or compounds by pintool. After compound addition, 1 µL of luciferase will be added into the wells. The plates will be read in a ViewLux CCD-based plate reader.
As for `Cc1ccc2c(c1)C/C(=C/c1ccc(N(C)C)cc1)C2=O`, the outcome was inactive.

Regarding `COc1ccc(-c2nc(-c3cccnc3)no2)cc1`, the call was inactive.

Regarding `CN(C)c1cccc(-c2ccnc(N3CCC(C(N)=O)CC3)n2)c1`, the call was inactive.

Turning to `O=C(NC1CCCC1)c1cc(-c2cccs2)on1`, the compound was classed as inactive.

`CN(C)c1ccc(/C=C2\CCc3ccccc32)cc1`: the compound was called inactive.

Regarding `COc1cc(C)c2c(=O)cc(-c3ccccc3)oc2c1`, the compound was classed as inactive.

As for `CC(=O)Nc1sc2c(c1-c1nc3ccccc3s1)CCCNC2`, the result was inactive.

With `COc1cc2c(cc1OC)C1C(=O)c3c(cc4c(c3O)C=CC(C)(C)O4)OC1CO2` (stereo not drawn), the compound was classed as inactive.

In the case of `COc1cccc([C@@H]2Oc3ccc(OC)cc3C(=O)[C@H]2OC(=O)NS(=O)(=O)c2ccc(C)cc2)c1`, the call was inactive.

As for `O=c1[nH]c(-c2ccc(-c3cccc(Cl)c3)o2)nc2ccccc12`, the outcome was inactive.

`CN(C)c1cccc(-c2nnc(N3CCC(C(N)=O)CC3)s2)c1`: the result was inactive.

Turning to `Cc1nc(Nc2nc3ccccc3o2)nc2c1CCCC2`, the outcome was inactive.

For the compound `O=C(COc1ccccc1Cl)Nc1ccc(-c2nc3ccccc3s2)cc1`, the compound was classed as inactive.

As for `ICC[n+]1csc2ccccc21`, the compound was called inactive.

Turning to `Cc1csc(CNc2ncnc3ccc(-c4ccoc4)cc23)c1`, the result was inactive.

With `COc1ccc(OC)c(-c2nnc3n2N=C(c2ccc(OC)c(OC)c2)CS3)c1`, the compound was called inactive.

For `NC(=O)C1CCN(c2cc(-c3ccc4c(c3)OCCCO4)ncn2)CC1`, the call was inactive.

Take `O=S(=O)(c1c(F)cccc1F)N1CCN(S(=O)(=O)c2c(F)cccc2F)CC1`: the outcome was inactive.
